Consider nine molecules from PMC5540273 (PLoS ONE, 2017).

Each structure is given as a SMILES string.

Test systems include DYRK1A; DYRK1B; DYRK2; EGFR; EIF2AK1; EPHA1; EPHA2; EPHA3; EPHA4; EPHA5; EPHA6; EPHA7; EPHA8; EPHB1; EPHB2; EPHB3; EPHB4; EPHB6.
Common to all, as to conditions: concentration: 1 μM, replicates: in singlicate; n = 1
The subject of another assay is T1, DRAK1.
T1 construct: gene STK17A

A further assay relates to T2, DRAK2.
T2 construct: gene STK17B
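Note: KINOMEscan kinase panel screen.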

For `Cc1ccc(C(=O)Nc2ccc(Nc3ccnc4cc(-c5ccccn5)ccc34)cc2O)cc1.Cl` [GW440146], the “%Inh” value with DRAK1 is recorded as 0%; in the assay with DRAK2, 11%; in the assay on DYRK1A it was 18%; with DYRK1B it was 0%; with DYRK2 it was 0%; in the assay on EGFR, 32%. For the same molecule, the “%Inh” value with EIF2AK1 was 0%; in the assay with EPHA1, 4%; in the assay on EPHA2 it was 0%; with EPHA3, 0%; in the assay with EPHA4 it was 0%; in the assay on EPHA5, 0%. Besides, the “%Inh” value in the assay with EPHA6 came out at 0%; with EPHA7, 4%; in the assay with EPHA8 it was 10%; with EPHB1 it was 5%; in the assay with EPHB2, 14%; in the assay on EPHB3, 0%. The “%Inh” value with EPHB4 was found to be 0%; in the assay with EPHB6 it was 48%.
As to `CCn1c(-c2cccnc2O)nc2cnccc21` [SB-736715], the “%Inh” value was determined as 0% in the assay on DRAK1; 0% in the assay with DRAK2; 0% with DYRK1A; 54% in the assay on DYRK1B; 0% in the assay with DYRK2; 7% in the assay with EGFR. For the same molecule, the “%Inh” value in the assay on EIF2AK1, in the assay on EPHA1, in the assay with EPHA2, in the assay with EPHA3, in the assay on EPHA4 and with EPHA5 was 0% each time. In addition, the “%Inh” value in the assay on EPHA6 came out at 0%; in the assay on EPHA7, 0%; in the assay on EPHA8 it was 0%; in the assay with EPHB1, 0%; with EPHB2 it was 6%; in the assay on EPHB3, 0%. The “%Inh” value in the assay on EPHB4 and in the assay with EPHB6 was 0% throughout.
Turning to `COc1ccccc1CNC(=O)c1cc(C(=O)c2ccccc2C)c[nH]1` [GSK364507], the “%Inh” value turned out to be 1% in the assay with DRAK1; 12% in the assay on DRAK2; 17% in the assay with DYRK1A; 19% in the assay on DYRK1B; 0% in the assay with DYRK2; 36% with EGFR. For the same molecule, the “%Inh” value in the assay with EIF2AK1 came out at 0%; with EPHA1 it was 25%; in the assay with EPHA2, 13%; in the assay with EPHA3 it was 0%; in the assay with EPHA4, 5%; in the assay with EPHA5, 0%. Also, the “%Inh” value in the assay with EPHA6 amounted to 0%; in the assay on EPHA7, 8%; in the assay on EPHA8, 19%; in the assay with EPHB1, 25%; with EPHB2, 0%; in the assay with EPHB3, 6%. Further, the results for the “%Inh” value in the assay with EPHB4 and in the assay on EPHB6 were 20% and 11%, respectively.
Take `Cn1ccc2ncnc(Oc3ccc(Nc4nc5ccccc5[nH]4)cc3)c21`: the “%Inh” value is recorded as 0% in the assay on DRAK1; 2% in the assay with DRAK2; 0% in the assay on DYRK1A; 5% in the assay on DYRK1B; 0% in the assay on DYRK2; 0% in the assay on EGFR. Also, the “%Inh” value in the assay with EIF2AK1 came out at 0%; in the assay with EPHA1, 0%; with EPHA2 it was 0%; with EPHA3 it was 2%; in the assay with EPHA4 it was 12%; in the assay with EPHA5, 0%. In addition, the “%Inh” value amounted to 4% in the assay on EPHA6; 0% in the assay with EPHA7; 0% in the assay with EPHA8; 0% with EPHB1; 0% in the assay on EPHB2; 0% in the assay on EPHB3. The figures for the “%Inh” value in the assay with EPHB4 and in the assay on EPHB6 were 1% and 0%, respectively.
Turning to `Cc1cccc(-c2nc(-c3ccc(S(C)(=O)=O)cc3)sc2-c2ccnc(NCCc3ccccc3)c2)c1`, the “%Inh” value in the assay on DRAK1 came out at 0%; in the assay with DRAK2, 10%; in the assay on DYRK1A it was 0%; in the assay with DYRK1B it was 51%; in the assay with DYRK2, 0%; in the assay on EGFR, 0%. The “%Inh” value came to 1% with EIF2AK1; 0% in the assay on EPHA1; 0% in the assay on EPHA2; 9% in the assay on EPHA3; 0% with EPHA4; 0% in the assay on EPHA5. The “%Inh” value with EPHA6 was found to be 15%; with EPHA7 it was 0%; in the assay on EPHA8 it was 0%; with EPHB1, 0%; with EPHB2, 10%; with EPHB3, 0%. The “%Inh” value with EPHB4 and in the assay on EPHB6 was 0% in each case.
Turning to `Cc1csc(-c2nc(Nc3ccncc3)c3ccccc3n2)n1` [GW869640], the “%Inh” value is reported as 10% in the assay on DRAK1; 0% with DRAK2; 18% with DYRK1A; 0% in the assay with DYRK1B; 29% in the assay with DYRK2; 1% in the assay on EGFR. The “%Inh” value in the assay with EIF2AK1 amounted to 14%; in the assay with EPHA1, 0%; in the assay on EPHA2, 0%; with EPHA3 it was 30%; with EPHA4, 8%; with EPHA5, 13%. In addition, the “%Inh” value stood at 6% with EPHA6; 6% in the assay with EPHA7; 5% with EPHA8; 7% with EPHB1; 0% in the assay on EPHB2; 9% in the assay with EPHB3. Further, the entries for the “%Inh” value in the assay on EPHB4 and in the assay on EPHB6 were 0% and 28%, respectively.
For the molecule `COc1cc2ncn(-c3cc(OCC4CCCO4)c(C(N)=O)s3)c2cc1OC` (stereo not drawn) [GSK204607], the “%Inh” value in the assay on DRAK1 turned out to be 0%; with DRAK2, 0%; with DYRK1A, 0%; in the assay on DYRK1B, 0%; in the assay with DYRK2 it was 14%; with EGFR, 20%. For the same molecule, the “%Inh” value in the assay with EIF2AK1 was found to be 0%; in the assay with EPHA1, 3%; with EPHA2 it was 10%; with EPHA3 it was 16%; in the assay with EPHA4, 7%; in the assay on EPHA5 it was 0%. The “%Inh” value with EPHA6 is listed as 1%; in the assay with EPHA7 it was 0%; with EPHA8 it was 3%; with EPHB1, 24%; in the assay on EPHB2, 0%; in the assay with EPHB3 it was 0%. For the same molecule, the “%Inh” value turned out to be 27% in the assay with EPHB4 and 23% with EPHB6.
Turning to `Cc1cc(NCC(c2ccccc2)c2ccccc2)nc(NCc2ccc(C(F)(F)F)cc2)n1` [GW497681], the “%Inh” value in the assay on DRAK1 was found to be 0%; in the assay with DRAK2, 0%; with DYRK1A, 0%; in the assay on DYRK1B, 0%; in the assay with DYRK2, 3%; with EGFR, 10%. Further, the “%Inh” value in the assay on EIF2AK1 stood at 0%; in the assay on EPHA1 it was 0%; in the assay on EPHA2, 3%; with EPHA3, 0%; in the assay on EPHA4, 0%; with EPHA5, 0%. For the same molecule, the “%Inh” value in the assay with EPHA6 stood at 0%; in the assay with EPHA7, 7%; with EPHA8, 6%; in the assay on EPHB1, 0%; in the assay with EPHB2 it was 0%; in the assay with EPHB3, 0%. Further, the “%Inh” value in the assay on EPHB4 was 7%; with EPHB6, 8%.
With `COc1cccc(NC(=O)NC2CCN(c3ccnc(Nc4ccc(F)cc4)n3)C2)c1` (stereo not drawn) [GSK1379721], the “%Inh” value with DRAK1 turned out to be 0%; in the assay on DRAK2, 0%; with DYRK1A it was 0%; in the assay with DYRK1B it was 30%; in the assay with DYRK2, 26%; with EGFR, 17%. Also, the “%Inh” value is on record as 0% in the assay with EIF2AK1; 12% in the assay with EPHA1; 0% with EPHA2; 0% with EPHA3; 0% with EPHA4; 0% in the assay on EPHA5. In addition, the “%Inh” value is 0% with EPHA6; 0% with EPHA7; 3% in the assay with EPHA8; 17% with EPHB1; 0% in the assay on EPHB2; 0% in the assay on EPHB3. For the same molecule, the “%Inh” value with EPHB4 was found to be 0%; with EPHB6, 33%.
